Bioassay records as filed in PubChem.
HP1b chromo inh – HTS for Inhibitors of HP1-beta Chromodomain Interactions with Methylated Histone Tails. Potency, µM (series often up to 114 µM), for inactives: at the highest dose activity change, negative = inhibition, usual class: inhibitors. AlphaScreen HP1-beta / biotin-H3K9me3 peptide binding. AID 540317, 2011. Chromobox protein homolog 1 (Homo sapiens), P83916. 0.56% of 390,000 active; further: nearly all actives have a fitted effect of over 70% in size
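Compound inhibition of the preformed complex between 50 nM HP1-beta and 50 nM biotinylated H3K9me3 peptide was read by AlphaScreen. Buffer was PBS pH 7.4 with 0.01% Tween-20. Incubations ran 30 min at room temperature, with 10 ug/mL donor/acceptor beads.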
VDR inhibitor – Inhibitors of the vitamin D receptor (VDR): qHTS; 0.93% of 400,000 active; VDR-SRC2-3 peptide fluorescence polarization, 2 h; Vitamin D3 receptor (Homo sapiens), P11473; Potency, µM, inactives show max response, negative = inhibition, most hits filed as inhibitors; further: on the % scale 0 is the no-effect control and ±100 the full control effect
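Measured by FP: displacement of SRC2-3 coactivator peptide from VDR by library compounds, following a two-hour ambient incubation.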
JMJD2A Tudor – qHTS Assay for Inhibitors of JMJD2A-Tudor Domain; Potency, µM (series often up to 114 µM), for the others: at the top dose activity change, negative = inhibition, hits mostly inhibitors; 4.4% of 390,000 active; AID 504339, 2011; AlphaScreen JMJD2A-Tudor / H3K4me3 peptide binding; further: on the % scale 0 is the no-effect control and ±100 the full control effect; nearly all actives have a fitted effect of over 50% in size
Target sequence (O75164 whole entry, looked up, the tested form may be a part): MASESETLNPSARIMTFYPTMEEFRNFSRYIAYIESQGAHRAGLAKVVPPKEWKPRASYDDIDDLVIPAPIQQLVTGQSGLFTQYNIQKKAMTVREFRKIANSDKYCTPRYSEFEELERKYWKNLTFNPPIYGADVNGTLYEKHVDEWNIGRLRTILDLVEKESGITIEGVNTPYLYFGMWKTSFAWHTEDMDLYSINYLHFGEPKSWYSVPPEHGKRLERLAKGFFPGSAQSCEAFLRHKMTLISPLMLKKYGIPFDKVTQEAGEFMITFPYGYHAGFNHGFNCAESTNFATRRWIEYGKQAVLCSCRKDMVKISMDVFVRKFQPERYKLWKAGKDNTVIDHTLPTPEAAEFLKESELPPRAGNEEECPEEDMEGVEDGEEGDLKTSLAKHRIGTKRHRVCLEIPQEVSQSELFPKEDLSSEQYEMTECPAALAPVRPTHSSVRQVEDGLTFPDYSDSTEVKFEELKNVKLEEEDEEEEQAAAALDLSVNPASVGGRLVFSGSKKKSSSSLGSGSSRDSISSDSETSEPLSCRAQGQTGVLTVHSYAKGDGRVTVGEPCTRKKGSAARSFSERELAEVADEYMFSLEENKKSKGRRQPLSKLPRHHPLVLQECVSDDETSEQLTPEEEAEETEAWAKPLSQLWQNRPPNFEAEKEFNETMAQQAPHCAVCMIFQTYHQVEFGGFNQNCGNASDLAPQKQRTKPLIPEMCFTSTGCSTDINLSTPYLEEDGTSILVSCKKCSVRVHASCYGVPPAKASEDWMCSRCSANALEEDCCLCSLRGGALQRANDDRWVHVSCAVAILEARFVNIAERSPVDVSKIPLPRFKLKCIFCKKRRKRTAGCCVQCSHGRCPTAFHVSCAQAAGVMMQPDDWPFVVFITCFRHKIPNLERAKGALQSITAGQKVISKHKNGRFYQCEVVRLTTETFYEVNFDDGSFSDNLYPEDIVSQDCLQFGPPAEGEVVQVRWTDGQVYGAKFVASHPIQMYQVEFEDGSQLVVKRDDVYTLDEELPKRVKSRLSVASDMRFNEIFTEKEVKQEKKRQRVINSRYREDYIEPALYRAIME
PLK1 PBD block – qHTS for Inhibitors of PLK1-PDB (polo-like kinase 1 - polo-box domain): Primary Screen; Serine/threonine-protein kinase PLK1 (Homo sapiens), P53350; 2.8% of 360,000 active; AID 720504, 2013; Potency, µM, for inactives: max response, negative = inhibition, usual class: inhibitors; Plk1 PBD binding of FITC phosphopeptide, fluorescence polarization; further: series mostly up to about 57 µM; on the % scale 0 is the no-effect control and ±100 the full control effect; nearly all actives have a fitted effect of over 65% in size
BAZ2B block – qHTS Assay for Inhibitors of BAZ2B; 4.4% of 360,000 active; AID 504333, 2011; Bromodomain adjacent to zinc finger domain protein 2B (Homo sapiens), Q9UIF8; AlphaScreen BAZ2B-H3K14Ac peptide displacement; Potency, µM (top dose mostly 114 µM), inactives show top-dose activity change, negative = inhibition, hits mostly inhibitors; further: on the % scale 0 is the no-effect control and ±100 the full control effect; nearly all actives have a fitted effect of over 60% in size
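In this displacement format the biotinylated H3(5-23) peptide acetylated at Lys14 serves as ligand at 50 nM, with BAZ2B at 50 nM in PBS pH 7.4 containing 0.01% Tween-20. Donor and acceptor beads are 10 ug/mL final.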
G9a block – qHTS Assay for Inhibitors of Histone Lysine Methyltransferase G9a; Histone-lysine N-methyltransferase EHMT2 (Homo sapiens), Q96KQ7; G9a H3K9 monomethylation, AlphaScreen, 2 h; Potency, µM (highest dose often 102 µM), without a hit: at the highest dose activity, negative = inhibition, usual class: inhibitors; 8.8% of 350,000 active; further: on the % scale 0 is the no-effect control and ±100 the full control effect; nearly all actives have a fitted effect of over 75% in size
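Quantitative HTS format: methyltransferase activity on a biotin-tagged H3K9 peptide is measured by AlphaScreen, using a rabbit anti-monomethyl-H3K9 antibody with streptavidin donor and anti-IgG acceptor beads. Final levels are 20 nM enzyme, 500 nM peptide, 20 uM SAM; 2 h RT.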
Starred values were filed as active, the others as inactive; ? = inconclusive; · = no result shown; ! = a repeat was not active; [ ] = dose if it differs, or a comment. An excerpt weighted towards active compounds, which were near 11% of everything screened. The call rests on the fitted dose curve; in most records, active means well fitted curve in the direction sought with a large enough effect; inconclusive means small, poorly fitted or top-dose-only effect, or another doubt; inactive means no such curve, though single readings can be large; an effect the other way counts as inactive or inconclusive. Potency means the concentration at half of the fitted maximal effect.

SMILES	HP1b chromo inh	VDR inhibitor	JMJD2A Tudor	PLK1 PBD block	BAZ2B block	G9a block
COc1ccc(S(=O)(=O)N2CCCCC2c2cc(C(=O)Nc3ccc(F)c(Cl)c3)no2)cc1 (stereo not drawn)	·	·	·	-6%	·	·
COCCCNCCCCOc1cccc(Br)c1	-13%	-11%	2.5µM*	5%	?	28µM*
CCCCn1nnnc1C(c1ccccc1)N1CCN(c2cccc(C(F)(F)F)n2)CC1 (stereo not drawn)	·	·	·	3%	·	·
COc1cc(O)c(C=Nc2ccccc2NS(=O)(=O)c2ccc(C)cc2)c(OC)c1	16%	-11%	-23%	20%	·	·
c1ccc(COc2cccc(CNCc3ccccn3)c2)cc1	40%	-2%	-27%	-1%	?	0%[12.7 µM]
O=C(Cc1cccc2ccccc12)Nc1ccc(N2CCOCC2)cc1	21%	-23%	-9%	-1%	50µM*	·
O=c1[nH]c2ccccc2nc1Cc1ccc([N+](=O)[O-])cc1	29%	8%	-4%	-22%	-1%	50µM*
O=C(O)c1c(Cl)c(Cl)c(Cl)c(Cl)c1-c1c2cc(I)c(=O)c(I)c-2oc2c(I)c(O)c(I)cc12	·	5.6µM*	·	·	·	1.8µM*
CCc1nn2c(=O)cc(COC(=O)c3ccccc3NC(=O)COc3ccc(F)cc3)nc2s1	34%	11%	-3%	·	-2%	2%[12.7 µM]
Fc1ccccc1NC(=S)NCCc1ccc(Cl)cc1	54%	-5%	-4%	-10%	5%	4%
O=C(CSc1nc(NS(=O)(=O)c2ccccc2)cc(=O)[nH]1)Nc1ccc(Cl)cc1	54%	-11%	-26%	-18%	79µM*	71µM*
CN(Cc1ccccc1)C1CC(=O)N(c2ccc(C(=O)O)cc2)C1=O (stereo not drawn)	50%	22%	-13%	-3%	9%	3.5µM*
CC(C)[C@@H]1NC(=O)c2cc([N+](=O)[O-])cc(I)c2NCCCC[C@@H](C(=O)NC(CC(=O)O)C(N)=O)NC(=O)[C@H](CO)NC1=O (stereo partly drawn)	·	·	·	·	50µM*	45µM*
O=C(/C=C/c1ccco1)N(Cc1ccc(Cl)cc1)C1CCS(=O)(=O)C1 (stereo not drawn)	-13%	-20%	-20%	?	-28%	45µM*
Cc1ccc(NC(=O)c2ccc3snnc3c2)cc1Cl	40%	20%	-2%	·	-16%	10%[59 µM]
CC1(C)CC(=O)C(C(c2ccncc2)C2C(=O)CC(C)(C)CC2=O)C(=O)C1	82%	10%	-8%	-9%	-31%	50µM*
O=C(Nc1cccnc1)c1ccccc1O	37%	2%	-8%	-4%	-30%	6%[59 µM]
CCCCc1ccc(NC(=O)CSc2nc(=O)n(CCN(CC)CC)c3c2CCC3)cc1	8%	3%	-34%	-10%	-1%	50µM*
CC1(C)C2CCC1(C)C(OC(=O)C[n+]1ccccc1)C2 (stereo not drawn)	1%	22µM*	-12%[11.4 µM]	19µM*	2%	-47%
CCOc1ccc(/C=N/N(C)c2ccccc2)cc1OC	?	-6%	45µM*	1%	32µM*	50µM*
COc1ccccc1C(=O)Nc1nnc2n1CCS2	12%[57 µM]	13%	?	·	-14%	11µM*
O=[N+]([O-])c1cccc(C=Nc2cc3c(cc2Br)OCCO3)c1	-38%	-11%	?	-28%	?	50µM*
CCOc1ccc(CN(C(=O)c2ccco2)C2CCS(=O)(=O)C2)cc1 (stereo not drawn)	9%	7%	-8%	-3%	5%	·
CN1CCN(c2ncc3nc(-c4cccc(C#N)c4)c(=O)n(C)c3n2)CC1	·	-8%	·	·	·	-18%[0.501 µM]
CCOC(=O)c1c(-c2ccc(F)cc2)csc1NC(=O)c1c(-c2ccccc2)noc1C	43%	-1%	1%	7%	10%	6%
SMILES	HP1b chromo inh	VDR inhibitor	JMJD2A Tudor	PLK1 PBD block	BAZ2B block	G9a block
COc1cccc(C(=O)N(Cc2sccc2C)C2CCS(=O)(=O)C2)c1 (stereo not drawn)	12%	-1%	-15%	·	-2%	9%[59 µM]
O=C(NCC(c1cccs1)N1CCOCC1)c1ccccc1NS(=O)(=O)c1ccc(Cl)c([N+](=O)[O-])c1 (stereo not drawn)	19%	5%	-32%	-7%	-32%	45µM*
COc1cccc(C2c3c(ncn(CCCN4CCOCC4)c3=N)Oc3ccc4ccccc4c32)c1 (stereo not drawn)	·	·	28µM*	·	·	·
COc1cc(C(=O)/C=C/c2cccnc2)ccc1O	-6%	-6%	-3%	0%	-36%	-44%
CCOC(=O)c1c(NC(=O)c2ccc(S(=O)(=O)N3CCOCC3)cc2)sc2c1CCN(C)C2	16%	9%	-20%	6%	?	50µM*
C=CCn1c(CCCOc2ccc(Cl)cc2Cl)nnc1SCC(=O)Nc1nccs1	42%	-11%	-20%	-7%	-17%	40µM*
O=C(C1CCN(S(=O)(=O)c2cccc3cccnc23)CC1)N1CCN(C2CCCCC2)CC1	38%	8%	-27%	-12%	-3%	35µM*
O=C(CNc1ccccc1)NNC1=NCCC1	24%	1%	-4%	?	?	10µM*
Cc1ccc(C(=O)O)cc1-n1c(C)ccc1-c1ccccc1	-5%	-10%	-31%	·	?	?
Cc1cccc(-n2cc(-c3ccccc3)c3c(=O)[nH]cnc32)c1	?	-21%	79µM*	?	45µM*	?
CCOc1ccc(CCNC(=O)c2sc3nc4n(c(=O)c3c2C)CCCC4)cc1	4%	11%	-19%	·	-7%	-6%[59 µM]
CCOC(=O)CSc1nnc(-c2cccc(Cl)c2)n1CC	20%	4%	-7%	-7%	·	-8%[59 µM]
CCc1ccccc1N1C(=O)C(Cl)=C(N2CCOCC2)C1=O	83%	?	7%	-12%	-4%	8%[0.501 µM]
S=C(NCc1ccc2c(c1)OCO2)Nc1ccc(-c2nc3ccccc3[nH]2)cc1	?	?	?	0%	?	?
O=C(NC1CCCCC1)C(=S)NCCc1ccccc1	-15%	?	-5%	24µM*	-9%	11µM*
O=C1NC(=O)C(c2cn(-c3ccccc3)nc2-c2ccc(F)cc2)N1 (stereo not drawn)	-9%	?	?	5.3µM*	-1%	0%[12.7 µM]
